Source: PubChem
Most compounds without a hit are left out; they make up all but 18% or so of the library.
IL1B secr inh = blocks inflammasome-driven IL-1 beta release | THP-1 LPS/ATP IL-1B secretion, AlphaLISA, 16 h; active compounds read low | activity change, % at 57.5 µM | 360,000 tested, 4.7% active; in the data active means activity change below about -50%; inconclusive means mostly about -30% to -49%
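THP-1 cells pretreated 1 hr with compounds (up to 57.5 uM final), then stimulated with LPS (250 ng/mL final) plus ATP (1.25 mM final); secreted IL-1B measured by AlphaLISA after 16 hr, decreased signal indicating inhibition.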
DT40 TDP1 CPT = DT40-hTDP1 cell growth loss with CPT; 420,000 tested, 12% active; chicken DT40 Tdp1-/-;hTDP1 cells + 20 nM CPT, ATP luminescence, 48 h; Potency, µM (doses to about 46.2 µM), hits mostly inhibitors; further: nearly all actives have a fitted effect of over 55% in size
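Chicken DT40 Tdp1-/- cells complemented with human TDP1, 400 cells/well, exposed to compounds plus 20 nM camptothecin for at least 48 h at 37 C; viability read as ATP content by CellTiter-Glo luminescence.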
RORg inh = ROR gamma (mouse) transcription inhibition | Drosophila S2 Gal4-RORgamma UAS-luciferase reporter, 20 h | 310,000 tested, 5.4% active | P51450 | AID 2551 | Potency, µM (doses to about 53.6 µM), usual class: inhibitors; further: nearly all actives have a fitted effect of over 60% in size
Target sequence (P51450 whole entry, looked up, the tested form may be a part): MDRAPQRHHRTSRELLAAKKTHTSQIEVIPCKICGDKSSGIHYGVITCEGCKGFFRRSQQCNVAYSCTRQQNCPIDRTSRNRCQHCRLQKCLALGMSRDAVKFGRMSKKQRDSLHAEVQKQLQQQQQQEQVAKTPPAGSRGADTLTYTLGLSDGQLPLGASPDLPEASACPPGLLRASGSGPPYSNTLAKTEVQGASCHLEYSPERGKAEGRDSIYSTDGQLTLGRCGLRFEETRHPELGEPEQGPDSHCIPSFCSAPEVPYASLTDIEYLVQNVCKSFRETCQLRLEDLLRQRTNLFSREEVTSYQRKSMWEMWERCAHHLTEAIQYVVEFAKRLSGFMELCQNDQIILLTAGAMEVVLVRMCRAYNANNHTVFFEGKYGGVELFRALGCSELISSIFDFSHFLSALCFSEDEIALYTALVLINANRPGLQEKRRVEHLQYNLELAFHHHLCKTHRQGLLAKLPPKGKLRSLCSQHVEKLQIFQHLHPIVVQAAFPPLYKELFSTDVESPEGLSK
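Drosophila Schneider cells stably carrying a metallothionein-driven Gal4 DBD–ROR gamma fusion and a UAS-Photinus luciferase reporter were exposed to compound for 1 hr, then induced with copper sulfate (700 uM final) for 20 hr at ambient temperature before luminescence reading.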
LDHA block = LDHA (human) enzyme inhibition. purified LDHA, NADH/diaphorase-resazurin fluorescence; active compounds read low. AID 1347041. activity change, % (values are at about 110 or 230 µM). 480,000 tested, 0.15% active; in the data active means activity change below about -30%; inconclusive means mostly about -25% to -30%
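Remaining NADH was detected by diaphorase (0.133 mg/mL) converting 37 µM resazurin to fluorescent resorufin, read at 0 and 20 minutes. The preceding 5-minute room-temperature reaction used 2 nM LDHA, 0.2 mM sodium pyruvate and 0.06 mM NADH at pH 7.4.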
Gal4-VP16 FLuc = counter-screen for ROR gamma inhibitors: Gal4-VP16 reporter; 310,000 tested, 3.5% active; Potency, µM (titrated, usually from 53.6 µM), actives largely listed as inhibitors; Drosophila S2 Gal4-VP16 UAS-luciferase, luminescence, 20 h;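 further: Gal4-VP16 expression switched on by copper sulfate through the metallothionein promoter; nearly all actives have a fitted effect of over 50% in size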
TDP1 cell noCPT = qHTS for Inhibitors of human tyrosyl-DNA phosphodiesterase 1 (TDP1): qHTS in cells in absence of CPT | Potency, µM (titrated, usually from 46.2 µM), usual class: inhibitors | AID 686978, 2013 | DT40 Tdp1-/- hTDP1 cells, no CPT, ATP luminescence, 48 h | 420,000 tested, 15% active; further: nearly all actives have a fitted effect of over 55% in size
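Chicken DT40 Tdp1-/- cells stably complemented with human TDP1 were seeded at 400 cells/well with DMSO in place of 20 nM camptothecin. After compound pinning, cells grew at least 48 hr at 37 °C; viability read by CellTiter-Glo luminescence.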
A number is an active result. Unless noted, the call rests on the fitted dose curve; in most records, active means well fitted curve in the direction sought with a large enough effect; inconclusive means small, poorly fitted or top-dose-only effect, or another doubt; inactive means no such curve, though single readings can be large; an effect the other way counts as inactive or inconclusive.

What do the screens show for `COc1ccc(C(=O)NCc2ccc3c(c2)cc(C)n3C)cc1OC`?
IL1B secr inh: inactive; DT40 TDP1 CPT: inconclusive; RORg inh: inactive; LDHA block: inactive; Gal4-VP16 FLuc: inactive; TDP1 cell noCPT: inactive

How did O=C(NCCNC(=O)c1cccnc1)c1cccnc1 do in these assays?
IL1B secr inh: inactive; DT40 TDP1 CPT: inactive; LDHA block: inactive; TDP1 cell noCPT: inactive

Results for CCc1ccccc1NC(=O)c1ncoc1-c1cccc(C)c1 ?
LDHA block: inactive

What do the screens show for `O=C(CSc1nnc2c(=O)n(-c3ccccc3)ccn12)N1CCN(c2ccccc2F)CC1`?
LDHA block: inactive

How did COc1ccc(-c2nc(CN3CCN(c4ncnc5ccccc45)CC3)c(C)o2)c(OC)c1 do in these assays?
IL1B secr inh: inconclusive; DT40 TDP1 CPT: 8.2µM; RORg inh: inactive; LDHA block: inactive; Gal4-VP16 FLuc: inconclusive; TDP1 cell noCPT: 5.8µM

What do the screens show for `O=C(Cc1cccc2ccccc12)Nc1ccc(N2CCOCC2)c(Cl)c1`?
LDHA block: inactive

Results for Cc1ccccc1C(=O)Nc1ccc2nc(Nc3cccc(C(F)(F)F)c3)cc(C)c2c1 ?
DT40 TDP1 CPT: 21µM; LDHA block: inactive; TDP1 cell noCPT: 18µM

How did Fc1c(F)c(C(F)(F)F)c(F)c(F)c1N/N=C/c1ccc(Br)cc1 do in these assays?
LDHA block: inactive

How did O=C(Nc1nccs1)C1=Cc2cc(Cl)ccc2OC=C1 do in these assays?
LDHA block: inactive

Results for COc1cc(NC(=O)c2ccc(F)cc2)c(OC)cc1NC(=O)CN1CCCCC1 ?
IL1B secr inh: -68; DT40 TDP1 CPT: inconclusive; RORg inh: inactive; LDHA block: inactive; Gal4-VP16 FLuc: inactive; TDP1 cell noCPT: 16µM

How did CN(C)S(=O)(=O)c1cccc(NC(=O)CSc2nc3ccccc3n2-c2ccccc2)c1 do in these assays?
IL1B secr inh: inactive; DT40 TDP1 CPT: inconclusive; RORg inh: inactive; LDHA block: inactive; Gal4-VP16 FLuc: inactive; TDP1 cell noCPT: 25.9µM

Results for CCOc1cc(-c2nnc(NC(=O)C3=COCCO3)o2)cc(OCC)c1OCC ?
IL1B secr inh: inactive; DT40 TDP1 CPT: inactive; LDHA block: inactive; TDP1 cell noCPT: inactive

Results for CCOC(=O)C(Cc1ccc(O)cc1)Nc1nc2ccccc2o1 (stereo unspecified) ?
IL1B secr inh: -54.1; DT40 TDP1 CPT: inactive; LDHA block: inactive; TDP1 cell noCPT: inactive

What do the screens show for `COc1cc(C=C2CCC/C(=C\c3ccc(O)c(OC)c3)C2=O)ccc1O`?
DT40 TDP1 CPT: 3.3µM; TDP1 cell noCPT: 7.5µM

Results for Cc1cc(C)c2nc(NNC(=O)c3ccc(S(=O)(=O)N4CCCC(C)C4)cc3)sc2c1 (stereo unspecified) ?
IL1B secr inh: inactive; DT40 TDP1 CPT: 2.9µM; RORg inh: 0.79µM; LDHA block: inactive; Gal4-VP16 FLuc: 5µM; TDP1 cell noCPT: 4.1µM

Results for COc1ccc(C(=O)N2CCCN(C(=O)OC(C)(C)C)CC2)cc1OC ?
LDHA block: inactive

How did C/C=C/c1cccc(-c2nc(C(=O)NC3Cc4ccccc4C3)cc3c2[C@@H](CCO)N(C(C)=O)C3)c1 do in these assays?
IL1B secr inh: -57; DT40 TDP1 CPT: 15µM; LDHA block: inactive; TDP1 cell noCPT: inconclusive

How did COc1ccc(CN(C)c2nc3ccccc3nc2NS(=O)(=O)c2ccccc2)cc1OC do in these assays?
LDHA block: inactive

How did Cc1cccc(C2c3[nH]c4ccccc4c3CCN2C(=O)c2ocnc2C)n1 (stereo unspecified) do in these assays?
IL1B secr inh: inactive; DT40 TDP1 CPT: inactive; RORg inh: inactive; LDHA block: inactive; Gal4-VP16 FLuc: inactive; TDP1 cell noCPT: inconclusive

What do the screens show for `CC(=O)Nc1ccc(S(=O)(=O)N2CCN=C2SCc2ccc(F)cc2)cc1`?
IL1B secr inh: inactive; DT40 TDP1 CPT: 18µM; RORg inh: inactive; LDHA block: inactive; Gal4-VP16 FLuc: inconclusive; TDP1 cell noCPT: 26µM

Results for C=CC[C@@H](Cc1ccc(F)cc1)C(=O)OC[C@H]1CCCN1C(=O)[C@H](CC=C)CC(=O)NCCO ?
IL1B secr inh: inactive; DT40 TDP1 CPT: inconclusive; LDHA block: inactive; TDP1 cell noCPT: inconclusive
